The values that follow come from PubChem BioAssay.

In assay [1] the test system is Human papillomavirus type 1a protein E7 (residues 44-93). The experiment in a line: HPV1a E7 fragment binders on microarrays, primary screen, biochemical, small-molecule microarray, residues 44-93, 635 nm fluorescence (AID 1108).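 Further: E7 fragment applied at 1 µg/mL in TBST for 1 h at 4 C; score combines spot fluorescence with its signal to noise ratio.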 To be noted: small-molecule microarray binding, fluorescence 635 nm; higher = more signal.
A short description of assay [2]: modulators of HCV replicon luciferase signal, primary screen, HCV replication inhibitor project, Huh7 cells, luciferase reporter (AID 1109).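 Further: huh7 hepatoma cells harbouring a luciferase neomycin HCV replicon reporter; luciferase luminescence as measure of HCV replicon replication; test concentration not given here.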 To be noted: 48 h, higher = more signal. Background: In antiviral work, replicon cells carry a viral genome segment that copies itself.
Assay [3] has as its target Left-right determination factor 2 (Homo sapiens) (UniProt O00292). Put plainly: LEFTY2 binders on small-molecule microarrays, primary screen, biochemical, small-molecule microarray, 635 nm fluorescence scan (AID 1110). To be noted: LEFTY2 binding, higher = more signal.
The target of assay [4] is Calmodulin-1 (Homo sapiens) (UniProt P0DP23). Put plainly: CALM1 binders on microarrays, EGTA buffer, profiling panel, biochemical, small-molecule microarray, Cy5-labelled CALM1 (AID 1111).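 Further: labelled calmodulin applied in Tris saline Tween buffer holding calcium plus EGTA and DTT.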 To be noted: Cy5-CALM1 binding fluorescence, higher = more signal.
For assay [5] the target is unchanged. Put plainly: calcium-bound CALM1 binders on microarrays, profiling panel, artefact control for SMM control-protein annotation, biochemical, small-molecule microarray, Cy5-labelled CALM1, plus calcium (AID 1112).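 Further: score merges spot fluorescence with signal to noise from triplicate slides.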 To be noted: Cy5-CALM1 binding fluorescence, higher = more signal.
Assay [6] can be described thus: small-molecule microarray binders of probe aWnt5a, primary screen, biochemical, biotinylated probe, 635/667 nm fluorescence (AID 1113).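 Further: score merges 667 nm fluorescence intensity with signal-to-noise per printed feature.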 To be noted: higher = more signal.
The nature of assay [7]: small-molecule microarray binders of probe aShh, primary screen, biochemical, biotinylated probe, 635/667 nm fluorescence (AID 1114).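 Further: probe is biotin-labelled aShh protein from a stem cell growth factor screen; measures binding of labelled protein to compounds printed on the slide; score merges feature fluorescence at 667 nm with signal-to-noise.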 To be noted: higher = more signal.
Assay [8] is described as follows: small-molecule microarray binders of probe aNog, primary screen, biochemical, biotinylated probe, 635/667 nm fluorescence (AID 1115).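 Further: probe is biotinylated aNog protein used at 0.15 µg/mL for 1 h at 4 C; z-score combines 667 nm fluorescence of each spot with its signal to noise.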 To be noted: higher = more signal.
Assay [9] addresses Torsin-1A-interacting protein 1 (Homo sapiens) (UniProt Q5JTV8). The experiment in a line: LAP1 binders from COS7 cell lysate, primary screen, small-molecule microarray, 635/667 nm fluorescence (AID 1116). To be noted: COS7-hLAP1 lysate binding, 635 nm fluorescence, higher = more signal.
Assay [10] has as its target Alpha-bungarotoxin (Bungarus multicinctus) (UniProt P60615). The experiment in a line: alpha-bungarotoxin binders on microarray, profiling panel, artefact control for SMM control protein annotation, biochemical, small-molecule microarray, Alexa647 label, 635/667 nm fluorescence (AID 1117). To be noted: alpha-BTX-A647 binding fluorescence, higher = more signal.

Left-right determination factor 2 (Homo sapiens), sequence (O00292 whole entry, looked up): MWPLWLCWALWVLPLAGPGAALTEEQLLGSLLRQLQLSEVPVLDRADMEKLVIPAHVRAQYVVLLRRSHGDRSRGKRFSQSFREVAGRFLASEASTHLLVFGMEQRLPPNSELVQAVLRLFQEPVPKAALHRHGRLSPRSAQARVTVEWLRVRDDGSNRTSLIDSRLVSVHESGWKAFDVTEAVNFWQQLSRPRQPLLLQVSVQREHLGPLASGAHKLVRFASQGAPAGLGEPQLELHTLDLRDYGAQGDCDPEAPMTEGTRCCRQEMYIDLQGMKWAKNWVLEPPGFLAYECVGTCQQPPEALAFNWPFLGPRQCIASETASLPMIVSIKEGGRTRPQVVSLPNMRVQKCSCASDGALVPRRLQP
Torsin-1A-interacting protein 1 (Homo sapiens), sequence (Q5JTV8 whole entry, looked up): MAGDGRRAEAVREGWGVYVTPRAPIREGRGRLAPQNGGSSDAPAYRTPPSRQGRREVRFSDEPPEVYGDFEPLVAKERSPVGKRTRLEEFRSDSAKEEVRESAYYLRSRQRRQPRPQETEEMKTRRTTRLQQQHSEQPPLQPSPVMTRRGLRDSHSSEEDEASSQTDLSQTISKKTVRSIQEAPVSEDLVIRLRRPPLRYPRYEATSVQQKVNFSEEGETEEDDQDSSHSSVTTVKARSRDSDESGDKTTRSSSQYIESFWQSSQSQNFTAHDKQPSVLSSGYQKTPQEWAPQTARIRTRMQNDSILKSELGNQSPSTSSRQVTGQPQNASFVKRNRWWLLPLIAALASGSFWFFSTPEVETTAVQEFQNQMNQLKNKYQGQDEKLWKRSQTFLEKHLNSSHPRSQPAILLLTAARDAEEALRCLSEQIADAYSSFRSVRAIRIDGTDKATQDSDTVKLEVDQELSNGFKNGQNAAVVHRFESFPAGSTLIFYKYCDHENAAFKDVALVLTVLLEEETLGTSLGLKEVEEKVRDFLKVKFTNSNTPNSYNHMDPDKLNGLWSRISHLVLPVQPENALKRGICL
Alpha-bungarotoxin (Bungarus multicinctus), sequence (P60615 whole entry, looked up): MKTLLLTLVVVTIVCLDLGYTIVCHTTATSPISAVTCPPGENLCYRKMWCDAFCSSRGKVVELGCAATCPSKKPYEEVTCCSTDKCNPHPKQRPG

In the case of `CC(C)=C1C(=O)C(c2ccccc2)=C2CN3C(=O)N(CCc4ccccc4)C(=O)[C@]3(C)[C@H]21`, the composite z-score in assay [1] is 0.186; in [3], -0.245; in assay [4], 1.16; in [5] it was 0.0844; in [6], 0.0825; in [7], 0.748. Moreover, the composite z-score in [8] stood at 0.794; in [9] it was 0.149; in [10] it was 0.196. Besides, in [2], the z-score was -0.44.
As for `C=CCOC(=O)[C@@H]1[C@H]2C(=O)O[C@H](c3ccccc3)[C@H](c3ccccc3)N2[C@H](c2ccc(OCCOC(=O)[C@H]3C[C@H]4C(=O)NCC(=O)N4[C@H]3c3cccc(OCCO)c3)cc2)[C@@]12C(=O)Nc1ccc(I)cc12`, the composite z-score was 0.534 in [1]; 0.553 in assay [3]; 1.33 in assay [4]; 0.0237 in [5]; -0.0327 in assay [6]; 0.147 in [7]. In addition, the composite z-score in assay [8] is -0.381; in assay [9] it was 1.61; in assay [10], 1.39. Moreover, the z-score in [2] was -0.582.
Regarding `C=CCNC(=O)[C@H]1[C@@H]2C(=O)O[C@@H](c3ccccc3)[C@@H](c3ccccc3)N2[C@@H](c2ccccc2OCCO)[C@]12C(=O)N(C(=O)OCCOC)c1ccc(C#Cc3ccc(OC)cc3)cc12`, the composite z-score in assay [1] was 1.39; in [3], 0.342; in [4], 1.39; in assay [5] it was 0.37; in assay [6] it was -0.152; in [7] it was -0.0011. Moreover, the composite z-score turned out to be 0.254 in [8], 0.143 in assay [9] and 1.3 in [10]. Also, in assay [2], the z-score was -2.79.
For `CCOC(=O)C[C@H]1[C@H](OC(=O)c2ccccc2-c2ccccc2)[C@@H](NC(=O)C2CCCCC2)c2cc(OCCCO)ccc2N1C(=O)c1ccc2ccccc2n1`, the composite z-score in [1] was 1.31; in [3], 0.358; in assay [4], 0.236; in [5] it was -0.24; in [6] it was -0.0087; in [7] it was 0.0611. In addition, the composite z-score in assay [8] is 0.0707; in assay [9], -0.0006; in assay [10] it was 0.026. Moreover, the z-score in assay [2] was -1.71.
Take `C=CC[C@@]1(C(=O)N(C)C)N=C(c2ccc(OCCCO)cc2)O[C@@H]1c1ccccc1CN=[N+]=[N-]`: the composite z-score worked out at 1.42 in assay [1]; 0.681 in [3]; 1.79 in assay [4]; 0.366 in assay [5]; 0.0293 in assay [6]; 0.246 in [7]. Moreover, the composite z-score in [8] amounted to 0.0919; in [9], 1.23; in assay [10], 1.35. For the same compound, the z-score in assay [2] was -2.67.
As for `CN(C)CCCNC(=O)[C@@]1(Cc2ccccc2I)c2ccccc2C(=O)N(C2CCCCC2)[C@H]1c1ccc(CO)cc1`, the composite z-score was 0.664 in assay [1]; 0.0837 in assay [3]; 1.71 in assay [4]; 1.2 in [5]; -0.0057 in assay [6]; 1.26 in assay [7]. Also, the composite z-score in assay [8] was 0.0646; in [9] it was 1.02; in assay [10], 2.57. In addition, the z-score in assay [2] is -3.49.
Consider `[N-]=[N+]=Nc1ccccc1[C@@H]1OC(c2ccc(OCCCO)cc2)=N[C@]1(CCS(=O)(=O)c1ccccc1)C(=O)NCC(O)CO` (stereo not given in full), for which the composite z-score in assay [1] is 0.535; in [3], -0.741; in assay [4], 0.867; in assay [5], -0.271; in assay [6] it was -0.0977; in assay [7], -0.0011. Also, the results for the composite z-score in assay [8], in assay [9] and in [10] were 0.437, 2.18 and 0.534, respectively. The z-score in assay [2] was -0.485.
With `COC(=O)[C@@]1(Cc2ccc(OC)cc2)[C@H]2c3cc(C(=O)N4CCCC4)n(Cc4ccc(C(F)(F)F)nc4)c3C[C@H]2CN1C(=O)c1ccccc1`, the composite z-score in assay [1] is 0.381; in [3], -0.412; in assay [4], 0.0624; in [5], -0.954; in [6], 0.037; in assay [7], -0.153. In addition, the results for the composite z-score in assay [8], in assay [9] and in assay [10] were 0.374, 0.476 and -0.075, respectively. Also, in assay [2], the z-score is -2.25.
`CC(C)C(=C=CC[C@H](O)c1ccccc1OCCO)C[C@H](O)c1cc(Cl)cc(Cl)c1O`: the composite z-score was 1.46 in [1]; 0.0124 in [3]; 0.195 in assay [4]; 0.271 in [5]; -0.106 in assay [6]; 0.0048 in [7]. In addition, the values for the composite z-score in [8], in assay [9] and in assay [10] were 0.158, 0.962 and 0.919, respectively. In addition, in assay [2], the z-score is -1.99.
Take `COC(=O)C1(Cc2ccccc2)C=C2C(=C(C)C(=O)C2C)CN1` (stereo not given): the composite z-score in [1] was -0.706; in assay [3], -0.479; in assay [4], 1.92; in assay [5], 0.536; in assay [6] it was -0.0644; in assay [7] it was -0.0035. The composite z-score in assay [8] was determined as 1.68; in assay [9], 1.8; in assay [10], 0.242. In assay [2], this compound gave a z-score of 0.0597.
Regarding `NC(=O)N1C(=O)C2C(C1=O)C1C=C(CCCO)C2C(C2CC2)N1Cc1sc2ccccc2c1Cl` (stereo not given), the composite z-score in assay [1] was 0.173; in assay [3], 0.138; in [4], 1.42; in assay [5], 0.459; in assay [6], -0.0685; in assay [7] it was 0.138. Moreover, the figures for the composite z-score in assay [8], in assay [9] and in assay [10] were 0.654, 1.19 and 1.67, respectively. For the same compound, the z-score in assay [2] is -1.63.
Consider `CCCCCCc1nc(Cc2cc(OC)c(OC)c(OC)c2)cc2c1[Si](C(C)C)(C(C)C)O[C@H]2c1ccccc1`, for which the composite z-score in assay [1] was 0.192; in assay [3] it was 0.851; in [4], -0.0875; in assay [5] it was -0.593; in assay [6], -0.124; in assay [7] it was 0.235. Moreover, the values for the composite z-score in assay [8], in assay [9] and in assay [10] were 0.0646, -0.142 and 0.889, respectively. For the same compound, the z-score in [2] is -2.41.
Consider `CCOc1cc(C(O)C2C=CC3C(=O)N(c4ccccc4)C(=O)C3N2Nc2ccccc2F)ccc1O` (stereo not given), for which the composite z-score was 0.357 in assay [1]; -0.325 in [3]; 0.182 in assay [4]; 0.479 in [5]; 0.302 in assay [6]; 0.536 in assay [7]. For the same compound, the composite z-score in assay [8] was 1.71; in assay [9] it was -0.321; in [10] it was 0.762. In assay [2], the z-score is -0.299.
